Assay results taken from the supplement of paper PMC3545927.
The other results are listed elsewhere or left out. How many sequences the whole screen found active is unknown.

B1: HC172 (peptide)
chain: CAKFPGGGQIAGNASASA
B2: HC1965 (peptide)
chain: CAELTTPCSGAGNASASA
B3: HC760 (peptide)
chain: CAENLETTMRAGNASASA
B4: FS-985 (peptide)
chain: CADPERRKRFAGNASASA
B5: HC1584 (peptide)
chain: CATHFFSVLIAGNASASA
B6: HC2101 (peptide)
chain: CAVVCCSMSNAGNASASA
B7: HC207 (peptide)
chain: CAWAGWLLSPAGNASASA
B8: FS-2568 (peptide)
chain: CARLARSFDCAGNASASA
B9: FS-1735 (peptide)
chain: CARLARALSPAGNASASA
B10: FS-3015 (peptide)
chain: CARPARGAGPAGNASASA
B11: FS-2734 (peptide)
chain: CARPARALHPAGNASASA
B12: FS-2053 (peptide)
chain: CARPARVALPAGNASASA
B13: HC1255 (peptide)
chain: CARLARGSPPAGNASASA
B14: FS-2353 (peptide)
chain: CARLRRSSSPAGNASASA
B15: HC821 (peptide)
chain: CATDATSILGAGNASASA
B16: FS-3253 (peptide)
chain: CARHKKSKFTAGNASASA
B17: HC1354 (peptide)
chain: CASMPPLEGEAGNASASA
B18: NG6 (peptide)
chain: CAGAAKAAAGAGNASASA
B19: HC117 (peptide)
chain: CAVVCCYMSYAGNASASA
B20: HC881 (peptide)
chain: CAMTGYTGDFAGNASASA
B21: FS-2051 (peptide)
chain: CARPARFLDSAGNASASA
B22: FS-2984 (peptide)
chain: CARLARNVKEAGNASASA
B23: FS-1744 (peptide)
chain: CARLRRGQCPAGNASASA
B24: HC489 (peptide)
chain: CARDRSELSPAGNASASA
B25: FS-2574 (peptide)
chain: CARLRRGGDPAGNASASA
B26: FS-2983 (peptide)
chain: CARLARGEDEAGNASASA
B27: FS-1401 (peptide)
chain: CARPARFLRHAGNASASA
B28: FS-3144 (peptide)
chain: CAVTKRDVLDAGNASASA
B29: FS-1745 (peptide)
chain: CARLRRSLKPAGNASASA
B30: FS-2115 (peptide)
chain: CAVTKRSLSPAGNASASA
B31: HC842 (peptide)
chain: CAEEVALSTTAGNASASA
B32: HC1976 (peptide)
chain: CAEGTTPCSGAGNASASA
B33: HC2512 (peptide)
chain: CASTECSAHLAGNASASA
B34: HC129 (peptide)
chain: CAEVVHSTWVAGNASASA
B35: HC383 (peptide)
chain: CAHKFNSSGCAGNASASA
B36: FS-2717 (peptide)
chain: CARLRRSNYFAGNASASA
B37: FS-2280 (peptide)
chain: CARLRRSLPPAGNASASA
B38: FS-3161 (peptide)
chain: CARLRRSGRCAGNASASA
B39: FS-916 (peptide)
chain: CARLRRQKKGAGNASASA
B40: FS-1746 (peptide)
chain: CARLRRVKTAAGNASASA
B41: FS-2352 (peptide)
chain: CARLRRSLSPAGNASASA
B42: FS-1607 (peptide)
chain: CARLRRSKRCAGNASASA

Target: furin, P09958
Test: furin cleavage Z-score vs untreated control; higher = more cleavage, active = 3.5 or more, inactive = 1 or less, 8 variable residues between constant flanks
Summary of the method: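 The cleavage Z-score is the log read count relative to furin-free reactions, lowess-adjusted and scaled by median absolute deviation. Counts came from sequencing DNA released from bead-bound 8-mer peptide–cDNA fusions after digestion with purified furin for 7.5, 15 or 30 min.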
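Further: purified furin at 1:10 enzyme:substrate in 50 mM HEPES pH 7.5.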

Chain of furin, P09958 (P09958 whole entry): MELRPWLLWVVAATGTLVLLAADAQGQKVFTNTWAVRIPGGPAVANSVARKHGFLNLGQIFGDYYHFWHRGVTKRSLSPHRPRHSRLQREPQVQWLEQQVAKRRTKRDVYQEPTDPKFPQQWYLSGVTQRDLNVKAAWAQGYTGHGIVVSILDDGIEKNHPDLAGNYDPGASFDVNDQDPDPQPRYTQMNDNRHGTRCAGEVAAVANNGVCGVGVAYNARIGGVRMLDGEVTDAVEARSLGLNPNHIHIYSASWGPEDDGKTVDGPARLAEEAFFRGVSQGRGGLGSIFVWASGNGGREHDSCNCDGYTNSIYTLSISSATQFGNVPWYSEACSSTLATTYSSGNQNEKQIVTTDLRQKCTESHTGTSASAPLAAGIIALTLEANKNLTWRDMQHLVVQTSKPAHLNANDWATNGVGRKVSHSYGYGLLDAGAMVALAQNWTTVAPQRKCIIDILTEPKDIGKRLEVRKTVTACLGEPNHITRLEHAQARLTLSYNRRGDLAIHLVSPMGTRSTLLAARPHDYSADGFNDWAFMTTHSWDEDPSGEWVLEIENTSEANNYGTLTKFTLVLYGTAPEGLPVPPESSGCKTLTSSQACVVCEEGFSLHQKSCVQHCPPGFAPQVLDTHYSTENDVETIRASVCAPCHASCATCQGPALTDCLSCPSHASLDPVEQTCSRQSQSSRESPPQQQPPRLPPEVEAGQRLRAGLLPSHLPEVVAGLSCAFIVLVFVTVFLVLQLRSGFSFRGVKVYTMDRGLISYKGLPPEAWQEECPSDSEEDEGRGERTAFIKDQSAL

Row | Sequence | furin cleavage Z-score (7.5 min) | furin cleavage Z-score (15 min) | furin cleavage Z-score (30 min)
1 | B1 | -2.08 (inactive) | 0.112 (inactive) | -2.19 (inactive)
2 | B2 | -0.879 (inactive) | -0.537 (inactive) | -1 (inactive)
3 | B3 | 0.652 (inactive) | 0.35 (inactive) | 0.0456 (inactive)
4 | B4 | 4.94 (active) | 7 (active) | 7.37 (active)
5 | B5 | -0.934 (inactive) | -0.739 (inactive) | -0.913 (inactive)
6 | B6 | 0.58 (inactive) | 0.0609 (inactive) | 0.764 (inactive)
7 | B7 | -0.479 (inactive) | 0.659 (inactive) | 1.76
8 | B8 | 1.56 | 2.61 | 3.82 (active)
9 | B9 | 5.51 (active) | 6.45 (active) | 6.16 (active)
10 | B10 | 0.195 (inactive) | -1.12 (inactive) | -0.256 (inactive)
11 | B11 | 1.19 | 3.17 | 4.44 (active)
12 | B12 | -1.54 (inactive) | -0.594 (inactive) | 1.32
13 | B13 | 0.846 (inactive) | 0.514 (inactive) | 0.935 (inactive)
14 | B14 | 9.29 (active) | 8.89 (active) | 6.99 (active)
15 | B15 | 0.234 (inactive) | -0.686 (inactive) | -0.354 (inactive)
16 | B16 | -0.584 (inactive) | -0.415 (inactive) | -1.12 (inactive)
17 | B17 | 0.264 (inactive) | -0.391 (inactive) | -0.745 (inactive)
18 | B18 | -1.87 (inactive) | -1.89 (inactive) | -1.77 (inactive)
19 | B19 | -0.228 (inactive) | 0.612 (inactive) | -0.215 (inactive)
20 | B20 | 0.318 (inactive) | 1.08 | -0.18 (inactive)
21 | B21 | 0.467 (inactive) | 1.13 | 1.17

Row | Sequence | furin cleavage Z-score (7.5 min) | furin cleavage Z-score (15 min) | furin cleavage Z-score (30 min)
22 | B22 | 4.24 (active) | 6.29 (active) | 5.68 (active)
23 | B23 | -0.204 (inactive) | 1.25 | -0.396 (inactive)
24 | B24 | -0.384 (inactive) | 0.819 (inactive) | -0.778 (inactive)
25 | B25 | -0.102 (inactive) | 1.44 | 0.372 (inactive)
26 | B26 | -0.38 (inactive) | -0.666 (inactive) | -0.468 (inactive)
27 | B27 | 7.22 (active) | 9.82 (active) | 7.94 (active)
28 | B28 | -0.767 (inactive) | -0.792 (inactive) | 0.507 (inactive)
29 | B29 | 6.9 (active) | 7.63 (active) | 9.8 (active)
30 | B30 | 1.18 | 3.3 | 4.48 (active)
31 | B31 | 0.962 (inactive) | -0.0897 (inactive) | 1.67
32 | B32 | -0.304 (inactive) | 0.383 (inactive) | -0.263 (inactive)
33 | B33 | -0.161 (inactive) | -0.192 (inactive) | 2.81
34 | B34 | -0.835 (inactive) | 0.0271 (inactive) | -0.684 (inactive)
35 | B35 | 0.00727 (inactive) | -1.4 (inactive) | -0.526 (inactive)
36 | B36 | 0.785 (inactive) | 3.14 | 4.28 (active)
37 | B37 | 7.15 (active) | 6.52 (active) | 7.39 (active)
38 | B38 | 3.21 | -0.166 (inactive) | 3.48
39 | B39 | -0.934 (inactive) | -1.47 (inactive) | -0.511 (inactive)
40 | B40 | -0.934 (inactive) | -0.994 (inactive) | -0.54 (inactive)
41 | B41 | 10.8 (active) | 9.04 (active) | 8.19 (active)
42 | B42 | 2.93 | 1.58 | 3.77 (active)
